# Measurements from PubChem BioAssay.
# “And” between values parts separate entries of the source, which are not always exact repeats. Equal values may be shown once. Results filed as inconclusive are left out. For some assays here: Potency and affinity values are given separately. The source made the active and inactive calls. Unless noted, how the calls were made is not given here.
# How the values were obtained:
# [1] = blockers of polyQ-driven CASP3 activation – cell-based (AID 1583); conditions: polyglutamine-induced caspase-3 activation, cell assay; stronger effect = higher value;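 tested at 10 µM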
# [2] = yeast 75Q aggregation reduction – 75Q-TubU reporter (AID 1593); conditions: Yeast 75Q polyglutamine aggregation reporter
# [3] = restoration of touch response, mutant HTT neurons – whole organism, C. elegans mechanosensory neurons, N-terminal huntingtin (AID 1599); conditions: C. elegans polyQ-huntingtin mechanosensory neurons, stronger effect = higher value
# [4] = blockers of cytochrome c efflux from mitochondria – biochemical, purified mitochondria (AID 1603); conditions: stronger effect = lower value;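 further: mouse liver mitochondria challenged with calcium chloride; signal normalized to the plate average as 100%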
# [5] = polyglutamine aggregate formation blockers (AID 1604); conditions: polyglutamine-induced protein aggregation inhibition assay; stronger effect = higher value; tested at 2.5 µM
# [6] = glutamate transport activators, MN-1 cells, MN-1 cell line (AID 1612); conditions: MN-1 motor neuron cells, stronger effect = higher value;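 further: tested at 1 µM final; 0% = mean of DMSO vehicle wells on each plate; positive means more glutamate uptake than control and negative means less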
# [7] = GFP-Q80 aggregate reduction, neuronal-like cells, cell-based, NGF-treated PC12, GFPQ80 (AID 1614); conditions: PC12 NGF-treated GFP-polyQ80 inclusion reduction;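 further: lower means fewer inclusions and 0 means no inclusions at all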
# [8] = 75Q-TubH aggregate inhibition, S. cerevisiae, yeast (AID 1616); conditions: S. cerevisiae 75Q-TubH polyglutamine aggregation suppression; stronger effect = higher value
# [9] = P. berghei load reduction in hepatocytes – cell-based, HepG2, luciferase luminescence, HepG2 viability, primary screen (AID 624349; in the data active means parasite load remaining mostly below about 12%, no sharp cut-off; inactive means mostly above about 10%;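 further: 100% = mean of DMSO negative control wells on the same plate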); conditions: P. berghei liver stage in HepG2, luciferase luminescence, concentration not given here; parasite load remaining: stronger effect = lower value; viability: measured here: HepG2 viability without parasites
# [10] = target: 6-phosphogluconate dehydrogenase, decarboxylating (Homo sapiens) (UniProt P52209); assay: inhibition of human phosphogluconate dehydrogenase – biochemical, recombinant enzyme, NADPH absorbance, primary screen (AID 1159550;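 active means at least 20% inhibition of 6-phosphogluconate dehydrogenase activity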); conditions: recombinant 6PGD, NADPH absorbance 341 nm; at 10 µM; stronger effect = higher value
# [11] = EMT-state selective cytotoxicity in co-culture – imaging, PC-3E GFP, TEM4-18 mCherry, primary screen (AID 1345086;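 active means compounds killing one labelled cell type while sparing the other, by normalised counts and ratio limits, not self-fluorescent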;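 on all read-outs here: cells exposed to compound for 72 h before imaging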;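 on red/green cell ratio (normalised): normalised mesenchymal count divided by normalised epithelial count so high means epithelial killing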); conditions: PC-3E GFP / TEM4-18 mCherry co-culture, imaging cell counts, at 1 µM; for red/green cell ratio (normalised): actives lie on both sides
# [12] = tested on: Aerobactin synthetase IucA (Klebsiella pneumoniae hvKP1); assay: IucA enzyme inhibition, primary screen, biochemical, Spectrum library (AID 1346200); conditions: malachite green pyrophosphate, A620, at 8 µM, stronger effect = lower value;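 further: 100% = wells without compound and 0% = wells lacking enzyme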
# [13] = tested on: Aerobactin synthetase IucA (Klebsiella pneumoniae, hypervirulent); assay: biochemical IucA inhibition screen of LOPAC library by absorbance (AID 1346212); conditions: IucA enzyme assay, absorbance (OD) readout; stronger effect = lower value; concentration not given here;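 further: 100% = no compound wells and 0% = no enzyme wells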
# [14] = viability loss with induced miR-34 in A549 – imaging, A549 dox-inducible miR-34, nuclei and caspase counts, primary screen (AID 1347080;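 active means compounds whose cell count with miR-34 switched on is under 0.7 times the count with it off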); conditions: A549 miR-34 inducible, Hoechst nuclei count, 48 h
# [15] = target: Mitogen-activated protein kinase 7 (Homo sapiens) (UniProt Q13164); assay: Gal4-ERK5 driven luciferase induction – cell-based, HTS, primary screen (AID 1508626;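 active means luciferase signal above three times the same-plate solvent-only control wells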;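 further: luciferase driven by Gal4-ERK5 fusion binding five Gal4 sites before minimal TATA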); conditions: HeLa Gal4-ERK5 transactivation, 18 h, at 5 µM, stronger effect = higher value
# [16] = galactose survival enhancers in mitochondrial complex I cybrids – cell-based, galactose medium, ATP luminescence, primary screen (AID 1645843;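 active means z-score of at least 1.8 in each of two replicates, scored against plate mean and spread of sample wells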;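 further: positive z means more ATP and so rescue of galactose-driven cybrid death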); conditions: complex I mutant cybrid cells, 72 h, stronger effect = higher value
# [17] = MELAS cybrid and Rieske KO viability enhancers – cell-based, MELAS cybrids, Rieske KO mouse fibroblasts, CellTiter-Glo, primary screen (AID 1508586;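 active means mean z-score across replicates of 1.96 or higher in either the MELAS or the Rieske mutant cell line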;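 further: z relative to plate mean and SD of compound and empty wells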); conditions: low glucose
# [18] = target: NAD(+) hydrolase SARM1 (Homo sapiens) (UniProt Q6SZW1); assay: blocking NAD cleavage by SARM1 SAM-TIR – cell lysate, NAD-Glo luminescence (AID 1508614;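 active means compound whose remaining NAD level is above about 45 nM, limit read from the data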); conditions: SAM-TIR HEK293T lysate NADase, at 1 µM, stronger effect = higher value
# [19] = target: ATP-dependent translocase ABCB1 (Homo sapiens) (UniProt P08183); assay: P-glycoprotein substrate transport blockade – cell-based (AID 377; in the data active means fluorescence slope change above about 50%); conditions: MDR1-expressing cells, fluorescent substrate accumulation slope; stronger effect = higher value; concentration not given here
# [20] = compounds altering viability of human ES cells (AID 493140); conditions: human embryonic stem cell survival screen; stronger effect = higher value;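 further: cells exposed to compounds for four days before counting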
# [21] = measured here: epithelial PC-3E GFP cell survival
# [22] = measured here: mesenchymal TEM4-18 mCherry cell survival
# [23] = stronger effect = lower value, cell number ratio, induced over uninduced
# [24] = measured here: relative caspase fold change +Dox/-Dox
# [25] = measured here: total cells with miR-34 induction, stronger effect = lower value
# [26] = measured here: total cells without miR-34 induction
# [27] = MELAS cybrid survival, CellTiter-Glo 48 h, stronger effect = higher value
# [28] = Rieske KO mouse fibroblast survival, CellTiter-Glo 72 h
# Chain of 6-phosphogluconate dehydrogenase, decarboxylating (Homo sapiens) (P52209 whole entry, looked up): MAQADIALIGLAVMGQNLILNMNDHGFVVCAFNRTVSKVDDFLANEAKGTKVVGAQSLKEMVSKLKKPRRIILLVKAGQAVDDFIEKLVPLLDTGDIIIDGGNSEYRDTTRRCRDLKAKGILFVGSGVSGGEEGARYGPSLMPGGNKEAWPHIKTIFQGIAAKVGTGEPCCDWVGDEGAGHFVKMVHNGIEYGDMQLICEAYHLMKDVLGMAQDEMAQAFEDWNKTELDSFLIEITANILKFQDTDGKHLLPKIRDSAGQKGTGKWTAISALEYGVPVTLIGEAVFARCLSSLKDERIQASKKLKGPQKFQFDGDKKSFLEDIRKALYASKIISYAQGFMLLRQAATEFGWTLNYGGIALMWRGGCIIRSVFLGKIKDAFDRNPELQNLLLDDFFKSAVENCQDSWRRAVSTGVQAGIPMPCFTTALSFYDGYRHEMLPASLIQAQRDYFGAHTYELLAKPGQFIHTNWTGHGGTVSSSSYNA
# Chain of NAD(+) hydrolase SARM1 (Homo sapiens) (Q6SZW1 whole entry, looked up): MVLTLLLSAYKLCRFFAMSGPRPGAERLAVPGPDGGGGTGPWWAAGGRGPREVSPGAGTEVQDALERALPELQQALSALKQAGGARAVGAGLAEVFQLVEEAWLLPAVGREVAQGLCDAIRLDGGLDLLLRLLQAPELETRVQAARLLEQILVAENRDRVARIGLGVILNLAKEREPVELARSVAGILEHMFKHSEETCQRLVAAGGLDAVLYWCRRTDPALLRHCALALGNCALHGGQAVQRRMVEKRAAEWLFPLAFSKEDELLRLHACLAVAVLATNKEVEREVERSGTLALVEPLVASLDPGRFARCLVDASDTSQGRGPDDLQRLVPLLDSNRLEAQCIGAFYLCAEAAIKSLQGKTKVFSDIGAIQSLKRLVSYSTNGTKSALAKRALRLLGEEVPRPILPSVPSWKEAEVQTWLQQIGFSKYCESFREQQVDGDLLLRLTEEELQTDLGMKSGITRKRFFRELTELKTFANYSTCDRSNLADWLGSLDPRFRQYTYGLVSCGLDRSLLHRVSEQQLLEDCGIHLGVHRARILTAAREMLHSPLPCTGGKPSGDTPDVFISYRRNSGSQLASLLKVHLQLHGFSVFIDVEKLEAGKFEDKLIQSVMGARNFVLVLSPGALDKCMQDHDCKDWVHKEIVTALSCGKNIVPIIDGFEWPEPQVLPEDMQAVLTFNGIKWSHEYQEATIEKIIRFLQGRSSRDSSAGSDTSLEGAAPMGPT
# Chain of Mitogen-activated protein kinase 7 (Homo sapiens) (Q13164 whole entry, looked up, the tested form may be a part): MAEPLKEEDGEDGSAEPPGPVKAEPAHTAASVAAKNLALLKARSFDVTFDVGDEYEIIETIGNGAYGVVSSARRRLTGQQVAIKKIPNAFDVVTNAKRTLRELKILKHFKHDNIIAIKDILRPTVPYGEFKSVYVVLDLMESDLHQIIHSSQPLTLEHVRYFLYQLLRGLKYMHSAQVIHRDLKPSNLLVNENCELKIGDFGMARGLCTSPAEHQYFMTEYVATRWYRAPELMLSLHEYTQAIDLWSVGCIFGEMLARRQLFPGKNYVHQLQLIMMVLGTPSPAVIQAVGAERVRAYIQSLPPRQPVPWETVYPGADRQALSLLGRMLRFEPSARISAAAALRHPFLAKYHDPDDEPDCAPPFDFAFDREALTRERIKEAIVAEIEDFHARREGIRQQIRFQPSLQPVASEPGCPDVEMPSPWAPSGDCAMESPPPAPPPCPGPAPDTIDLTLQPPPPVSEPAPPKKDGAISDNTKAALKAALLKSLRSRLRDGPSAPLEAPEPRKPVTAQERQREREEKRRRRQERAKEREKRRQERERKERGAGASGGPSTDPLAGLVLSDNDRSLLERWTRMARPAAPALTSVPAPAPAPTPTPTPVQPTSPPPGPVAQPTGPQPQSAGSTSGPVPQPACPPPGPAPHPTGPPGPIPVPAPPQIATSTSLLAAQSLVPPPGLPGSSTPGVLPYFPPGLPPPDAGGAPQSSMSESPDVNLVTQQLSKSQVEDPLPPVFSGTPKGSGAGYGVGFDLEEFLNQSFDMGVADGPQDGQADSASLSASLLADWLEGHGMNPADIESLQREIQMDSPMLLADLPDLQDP
# Chain of ATP-dependent translocase ABCB1 (Homo sapiens) (P08183 whole entry, looked up): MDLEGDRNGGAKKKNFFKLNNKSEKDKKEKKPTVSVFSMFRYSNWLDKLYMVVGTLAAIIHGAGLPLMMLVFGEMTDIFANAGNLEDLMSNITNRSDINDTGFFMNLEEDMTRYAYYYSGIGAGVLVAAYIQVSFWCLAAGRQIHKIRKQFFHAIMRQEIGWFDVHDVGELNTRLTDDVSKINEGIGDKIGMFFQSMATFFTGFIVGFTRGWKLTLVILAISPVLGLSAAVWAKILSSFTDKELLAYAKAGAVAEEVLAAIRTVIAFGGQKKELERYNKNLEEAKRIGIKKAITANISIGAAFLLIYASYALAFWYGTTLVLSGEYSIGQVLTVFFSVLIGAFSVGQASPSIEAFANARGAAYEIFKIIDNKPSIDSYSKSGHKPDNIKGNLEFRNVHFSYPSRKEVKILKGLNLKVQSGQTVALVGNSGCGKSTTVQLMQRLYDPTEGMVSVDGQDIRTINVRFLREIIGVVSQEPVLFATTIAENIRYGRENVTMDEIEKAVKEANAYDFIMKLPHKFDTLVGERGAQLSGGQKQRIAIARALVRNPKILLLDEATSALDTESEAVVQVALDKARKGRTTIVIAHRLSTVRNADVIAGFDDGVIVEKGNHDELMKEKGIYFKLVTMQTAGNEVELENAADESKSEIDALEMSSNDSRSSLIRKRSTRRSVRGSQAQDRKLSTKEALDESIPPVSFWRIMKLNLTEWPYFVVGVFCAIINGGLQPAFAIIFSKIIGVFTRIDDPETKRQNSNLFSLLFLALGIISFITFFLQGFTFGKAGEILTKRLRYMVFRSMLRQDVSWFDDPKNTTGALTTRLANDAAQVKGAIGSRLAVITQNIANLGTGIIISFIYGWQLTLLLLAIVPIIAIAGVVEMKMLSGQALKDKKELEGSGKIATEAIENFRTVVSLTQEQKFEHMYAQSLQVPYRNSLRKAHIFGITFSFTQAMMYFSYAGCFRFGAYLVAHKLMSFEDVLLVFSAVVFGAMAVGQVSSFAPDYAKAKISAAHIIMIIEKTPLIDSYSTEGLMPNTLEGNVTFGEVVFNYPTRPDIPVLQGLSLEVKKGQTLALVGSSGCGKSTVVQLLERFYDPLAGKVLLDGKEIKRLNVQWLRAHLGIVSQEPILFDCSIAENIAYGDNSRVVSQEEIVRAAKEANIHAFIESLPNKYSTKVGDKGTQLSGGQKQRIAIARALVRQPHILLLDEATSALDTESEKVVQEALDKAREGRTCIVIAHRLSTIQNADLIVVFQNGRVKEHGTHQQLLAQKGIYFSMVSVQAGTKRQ
structure (smiles),measurement,setting,value
NC(N)=NOCC[C@H](N)C(=O)O,inhibition,[1],10.5%
same,score,[2],1.23
same,rescue above control,[3],-6.04
same,cytochrome c release ratio,[4],1.27
same,inhibition of aggregation,[5],85.9%
same,glutamate uptake change,[6],11.4%
same,inclusion score,[7],2
same,aggregation suppression score,[8],1.39
same,parasite load remaining,[9],114% (inactive) and 105% (inactive)
same,viability,[9],112% and 68.7%
same,inhibition,[10],12.8% (inactive)
same,red/green cell ratio (normalised),[11],1.04 (inactive)
same,normalised cell number,[11]; [21],0.91
same,normalised cell number,[11]; [22],0.95
same,activity remaining,[12],113% (inactive)
same,remaining activity,[13],106% (inactive) and 121% (inactive)
same,fold change,[14]; stronger effect = lower value,1.01 (inactive)
same,fold change,[14]; [23],0.827 (inactive)
same,fold change,[14]; [24],1.39 and 1.69
same,cell count,[14]; [25],9120 and 8920
same,cell count,[14]; [26],8990 and 10800
same,luciferase signal,[15],84 AU (inactive)
same,z-score,[16],0.085 (inactive)
CCCCCCCCCCCCCCCC[n+]1ccccc1,inhibition,[1],55.6%
same,score,[2],-0.08
same,rescue above control,[3],0
same,cytochrome c release ratio,[4],3.74
same,inhibition of aggregation,[5],52.2%
same,glutamate uptake change,[6],-18.1%
same,aggregation suppression score,[8],-0.00459
same,parasite load remaining,[9],-0.13% (inactive) and -0.08% (inactive)
same,viability,[9],14.3% and 4.9%
same,inhibition,[10],10.7% (inactive)
same,red/green cell ratio (normalised),[11],0.76 (inactive)
same,normalised cell number,[11]; [21],0.52
same,normalised cell number,[11]; [22],0.4
same,activity remaining,[12],111% (inactive)
same,fold change,[14]; stronger effect = lower value,0.867 (inactive) and 0.767 (inactive)
same,fold change,[14]; [24],1.06 and 4.42
same,cell count,[14]; [25],1850 and 1610
same,cell count,[14]; [26],2130 and 2090
same,z-score,[17]; [27],-0.367 (inactive)
same,z-score,[17]; [28],-0.303
same,remaining NAD,[18],10 nM (inactive)
same,luciferase signal,[15],96 AU (inactive)
CC[C@@H]1C(=O)OC[C@@H]1Cc1cncn1C,fluorescence slope change,[19],105% (active)
same,inhibition,[1],5.24%
same,score,[2],1.3
same,rescue above control,[3],1.26
same,cytochrome c release ratio,[4],1.64
same,inhibition of aggregation,[5],35.3%
same,glutamate uptake change,[6],4.33%
same,inclusion score,[7],2
same,aggregation suppression score,[8],1.4
same,survival,[20],5.75 (inactive)
same,inhibition,[10],-6.49% (inactive)
same,red/green cell ratio (normalised),"[11]; counts scaled to control wells, 1 = unselective",1.18 (inactive)
same,normalised cell number,[11]; [21],0.97
same,normalised cell number,[11]; [22],1.14
same,activity remaining,[12],115% (inactive)
same,remaining activity,[13],112% (inactive) and 106% (inactive)
same,z-score,[17]; [27],0.213 (inactive)
same,z-score,[17]; [28],-0.117
same,remaining NAD,[18],10 nM (inactive)
same,luciferase signal,[15],44 AU (inactive)
same,z-score,[16],0.47 (inactive) and 0.265 (inactive) and 0.26 (inactive)
CNC(C)C(O)c1ccccc1 (centres undefined),inhibition,[1],28.1% and 10.2%
same,score,[2],0.95 and 1.05
same,rescue above control,[3],-2.36 and -10.7
same,cytochrome c release ratio,[4],1.45 and 0.98
same,inhibition of aggregation,[5],84.6% and 51.5%
same,glutamate uptake change,[6],-17.5% and 6.9%
same,inclusion score,[7],2
same,aggregation suppression score,[8],1.13 and 1.02
same,parasite load remaining,[9],90.9% (inactive) and 53.2% (inactive)
same,viability,[9],77.9% and 114%
same,inhibition,[10],-20.1% (inactive)
same,red/green cell ratio (normalised),[11],0.97 (inactive)
same,normalised cell number,[11]; [21],1.05
same,normalised cell number,[11]; [22],1.03
same,activity remaining,[12],81.5% (inactive)
same,fold change,[14]; stronger effect = lower value,0.894 (inactive)
same,fold change,[14]; [24],2.97
same,cell count,[14]; [25],10800
same,cell count,[14]; [26],12100
same,remaining NAD,[18],10 nM (inactive)
same,luciferase signal,[15],24 AU (inactive)
COc1ccc2c(c1)[nH]c1c(C)nccc12,fluorescence slope change,[19],59.3% (active)
same,survival,[20],4.58 (inactive)
same,viability,[9],76.6% and 67.9% and 85.5%
same,inhibition,[10],-2.64% (inactive)
same,red/green cell ratio (normalised),[11],0.67 (inactive)
same,normalised cell number,[11]; [21],0.9
same,normalised cell number,[11]; [22],0.6
same,activity remaining,[12],104% (inactive)
same,fold change,[14]; stronger effect = lower value,0.845 (inactive) and 0.909 (inactive) and 0.923 (inactive)
same,fold change,[14]; [24],1.49 and 0.507 and 1.16
same,cell count,[14]; [25],4630 and 5110 and 4130
same,cell count,[14]; [26],5480 and 5630 and 4470
same,z-score,[17]; [27],0.384 (inactive)
same,z-score,[17]; [28],1.34
same,luciferase signal,[15],124 AU (inactive)
same,z-score,[16],-0.45 (inactive)
[N-]=[N+]=CC(=O)OCC(N)C(=O)O (centres undefined),inhibition,[1],30.9%
same,score,[2],1.27
same,rescue above control,[3],6.35
same,cytochrome c release ratio,[4],1.1
same,inhibition of aggregation,[5],-39.4%
same,glutamate uptake change,[6],-10.2%
same,inclusion score,[7],1
same,aggregation suppression score,[8],0.586
same,parasite load remaining,[9],3.63% (inactive)
same,viability,[9],82.2%
same,inhibition,[10],12.8% (inactive)
same,red/green cell ratio (normalised),[11],1.35 (inactive)
same,normalised cell number,[11]; [21],0.86
same,normalised cell number,[11]; [22],1.16
same,activity remaining,[12],105% (inactive)
same,fold change,[14]; stronger effect = lower value,0.832 (inactive)
same,fold change,[14]; [24],1.38
same,cell count,[14]; [25],601
same,cell count,[14]; [26],722
CC1=NCCc2c1[nH]c1cc(O)ccc21,fluorescence slope change,[19],159% (active)
same,inhibition,[1],-45.7%
same,score,[2],0.81
same,rescue above control,[3],0.94
same,cytochrome c release ratio,[4],0.72
same,inhibition of aggregation,[5],14.3%
same,glutamate uptake change,[6],13.4%
same,inclusion score,[7],2
same,aggregation suppression score,[8],1.24
same,survival,[20],17.3 (inactive)
same,parasite load remaining,[9],47.1% (inactive) and 63.7% (inactive) and 58.9% (inactive)
same,viability,[9],102% and 67.4% and 76.2%
same,inhibition,[10],-14.9% (inactive)
same,red/green cell ratio (normalised),[11],0.98 (inactive)
same,normalised cell number,[11]; [21],1.01
same,normalised cell number,[11]; [22],0.99
same,activity remaining,[12],98.9% (inactive)
same,fold change,[14]; [23],0.845 (inactive)
same,fold change,[14]; [24],1.99
same,cell count,[14]; [25],8870
same,cell count,[14]; [26],10500
same,luciferase signal,[15],64 AU (inactive)
COc1cc(OC)c2c(c1)O[C@H](c1ccc(OC)c(OC)c1)[C@@H](O)C2,inhibition,[10],14.9% (inactive)
same,red/green cell ratio (normalised),[11],0.81 (inactive)
same,normalised cell number,[11]; [21],0.96
same,normalised cell number,[11]; [22],0.78
same,activity remaining,[12],111% (inactive)
same,luciferase signal,[15],32 AU (inactive)
C/C=C(/C)C(=O)O[C@H]1CC[C@@]2(C)[C@@H]3CC[C@H]4[C@]5(O)C[C@H](O)[C@@]6(O)[C@@H](CN7C[C@@H](C)CC[C@H]7[C@@]6(C)O)[C@]5(O)C[C@@]42O[C@]13O,inhibition,[1],-10.4%
same,score,[2],1.23
same,rescue above control,[3],6.62
same,cytochrome c release ratio,[4],0.66
same,inhibition of aggregation,[5],73.8%
same,glutamate uptake change,[6],7.49%
same,inclusion score,[7],2
same,aggregation suppression score,[8],1.05
same,inhibition,[10],-10.1% (inactive)
same,red/green cell ratio (normalised),[11],0.76 (inactive)
same,normalised cell number,[11]; [21],1.31
same,normalised cell number,[11]; [22],1
same,activity remaining,[12],98.9% (inactive)
same,luciferase signal,[15],96 AU (inactive) and 56 AU (inactive)
